The source made the active and inactive calls. The calls were made as follows: active = hit-call score of the fitted dose curve at least 0.9, where 1 is the maximum; inactive = score below 0.9.
Test: CCTE_Shafer_MEA_dev_network_spike_number: CCTE's Neural Network Formation Assay for Number of Network Spikes, Shafer Lab (AID 2284048);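 also: synchronized bursts across electrodes counted on days 5 7 9 12 and integrated as AUC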;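 as to AC50: fit as a loss of signal meaning fewer network spikes than DMSO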
Experimental: CCTE_Shafer_MEA_dev assay is conducted using Axion Biosystems 48 well microelectrode array (MEA) plates and Maestro recording system. Each well of the MEA plate contains a grid of 16 microelectrodes embedded in the culture surface. Electrically active cells, such as neurons, can be cultured over the electrodes, and electrical activity in these cells can be recorded extracellularly. The spontaneous firing of neurons is captured from each electrode on a microsecond timescale providing both temporally and spatially precise data. […] The CCTE_Shafer_MEA_dev assay uses primary cultures of rat cortical neurons. Recordings are made on days post-plating 5, 7, 9 and 12. As these cultures mature over time, neural networks develop functional activity and form cohesive networks in which electrical activity can be highly coordinated. CCTE_Shafer_MEA_dev_network_spike_number is 1 of 19 assay components of the CCTE_Shafer_MEA_dev assay. It measures the number of network spikes (temporally-clustered groups of action potential firing across multiple electrodes) during a recording in a microelectrode array (MEA) using Axion Biosystems Maestro 768 channel amplifier with the AxIS adaptive spike detector. To collapse across multiple recordings made on days post-plating 5, 7, 9 and 12, the trapezoidal area-under-the-curve of the component is calculated.Data from the assay component CCTE_Shafer_MEA_dev_network_spike_number was analyzed into 1 assay endpoint. This assay endpoint, CCTE_Shafer_MEA_dev_network_spike_number, was analyzed in the negative analysis fitting direction relative to DMSO as the negative control and baseline of activity. Using a type of functional reporter, gain or loss-of-signal activity can be used to understand electrical activity.
On the day prior to culture, each well was coated thoroughly with 150 uL of 0.05% polyethyleneimine (PEI, Sigma Cat P3143) in 50 mM HEPES (Sigma Cat H7523) at a pH of 8. The plate was incubated at 37C for one hour. PEI was rinsed out with 500 uL of sterile water three times. Plates were stored at 4C until the day of culture. This culture was plated at a seeding density of 1.5 x 10^5 cells/well on a 48-well MEA plate, prepared as described above. Cells were administered via a 25 uL media/laminin ([…]; Sigma Cat L2020-1MG) drop directly onto the microelectrode array, as adding the cells with the laminin results in better attachment than pre-coating with laminin. After 2 hours, an additional 475 uL of cortical media was added and the cells returned to the incubator. Exposure starts at day 0 of plating and is continued over twelve days of network development until the experiment is terminated. Cells are fed with fresh medium on DIV 5 and 9, following the recordings on those days. The entire volume of media in the well is exchanged and any vehicle or compound treatment is renewed. Complete details are found in OP-NHEERL/ISTD/SBB/TJS/2015-03-r0 (available on request, email shafer.tim@epa.gov). Measurement of the electrical activity is non-invasive, and recordings can be made from the same plate over multiple different days of the culture. In cortical neurons, this allows for the measurement of extracellular action potentials over the period during which networks form in the MEA plate.

Row | Structure (SMILES) | outcome | AC50
1 | CC(=O)Nc1ccc(O)cc1 | inactive | –
2 | Nc1ccn([C@@H]2O[C@H](CO)[C@@H](O)C2O)c(=O)n1 (stereo partly specified) | – | 125 nM (active)
3 | O=C(F)C(F)(F)C(F)(F)C(F)(F)C(F)F | inactive | –
4 | CC(C)c1c(C(=O)Nc2ccccc2)c(-c2ccccc2)c(-c2ccc(F)cc2)n1CC[C@@H](O)C[C@@H](O)CC(=O)O | – | 5.74 nM (active)
5 | O=P(O)(O)CCC(F)(F)C(F)(F)C(F)(F)C(F)(F)C(F)(F)C(F)(F)F | inactive | –
6 | NC(C(F)(F)F)C(F)(F)F | inactive | –
7 | O=C(OC(=O)C(F)(F)C(F)(F)F)C(F)(F)C(F)(F)F | inactive | –
8 | CN(C)CCOC(c1ccccc1)c1ccccc1 | inactive | –
9 | O=C(CCCN1CCC(O)(c2ccc(Cl)cc2)CC1)c1ccc(F)cc1 | – | 568 nM (active)
10 | O=P(O)(O)CCC(F)(F)C(F)(F)C(F)(F)C(F)(F)C(F)(F)C(F)(F)C(F)(F)C(F)(F)F | – | 4290 nM (active)
11 | O=CC(F)(F)C(F)(F)C(F)(F)C(F)F | inactive | –
12 | O=C(CC(=O)C(F)(F)C(F)(F)C(F)(F)F)c1cccs1 | inactive | –
13 | O=CC(F)(F)C(F)(F)C(F)(F)F | inactive | –
14 | FC(F)=C(F)C(F)(F)C(F)(F)C(F)(F)C(F)F | inactive | –
15 | CN(CCO)S(=O)(=O)C(F)(F)C(F)(F)C(F)(F)C(F)(F)C(F)(F)C(F)(F)C(F)(F)C(F)(F)F | inactive | –
16 | O=C(O)C(F)(F)OC(F)(F)C(F)(F)OC(F)(F)C(F)(F)OC(F)(F)C(F)(F)C(F)(F)C(F)(F)F | inactive | –
17 | O=C(F)C(F)(F)C(F)(F)C(F)(F)C(=O)F | inactive | –
18 | CN(Cc1cnc2nc(N)nc(N)c2n1)c1ccc(C(=O)N[C@@H](CCC(=O)O)C(=O)O)cc1 | – | 25.8 nM (active)
19 | COC(=O)C(F)(F)C(F)(F)C(F)(F)C(F)(F)C(F)(F)F | inactive | –
20 | COC(=O)C(F)(F)C(F)(F)C(F)(F)F | inactive | –
21 | O=C(O)CCC(F)(F)C(F)(F)C(F)(F)C(F)(F)C(F)(F)F | inactive | –
22 | FCOC(C(F)(F)F)C(F)(F)F | inactive | –
23 | C=CC(F)(F)C(F)(F)C(F)(F)C(F)(F)F | inactive | –
24 | O=C1NS(=O)(=O)c2ccccc21 | inactive | –
25 | OCC(F)(F)C(F)(F)C(F)(F)C(F)(F)C(F)(F)C(F)(F)C(F)(F)C(F)(F)C(F)(F)C(F)(F)C(F)(F)F | inactive | –
26 | O=C(C=C(O)C(F)(F)F)C(F)(F)F | inactive | –

— PubChem BioAssay (EPA / NIEHS)
